Screening data deposited in PubChem BioAssay by several laboratories.
Shn3 3UTR inh = reduction of Shn3 3'UTR firefly luciferase signal, primary screen, Schnurri-3 inhibitor project, cell-based, Clone20 osteoblasts, set 2; Clone20 osteoblast Shn3 3'UTR firefly luciferase, 24 h; inhibition, % at 12.5 µM; hit rate 0.52% among 360,000; AID 588674, 2011;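 active means mean inhibition of at least 75% with every replicate also reaching 75%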;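 further: 0% = median of neutral control wells and 100% = pilot-screen positive control compound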
PAX8 reporter = inhibitors of PAX8-driven TPO luciferase reporter, primary screen, RMG-I cells, single concentration; SteadyGlo, 24 h; inhibition, % at 12.6 µM; hit rate 1.2% among 360,000; AID 652154, 2013;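 active means mean replicate inhibition at least 60% with every replicate also reaching 60%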;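 further: luciferase light reporting Pax8 driven TPO promoter activity; plate controls were median of neutral control wells for no effect and mitoxantrone controls for full effect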
LMP1 NFkB inh = EBV LMP1-driven NF-kappaB luciferase reporter inhibitors, primary screen, cell-based, luminescence, single point; inhibition, % at 12.5 µM; hit rate 0.69% among 350,000; AID 504558, 2011; LMP1-induced NF-kappaB luciferase reporter cells; in the data active means inhibition above about 41%;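 further: 0% = neutral control wells and 100% = reference inhibitor control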
MITF TRPM1 inh = inhibitors of MITF-dependent TRPM1 promoter reporter, primary screen, cell-based, SK-MEL-5, single point, luciferase; SK-MEL-5 TRPM1 promoter luciferase, 24 h; inhibition, % at 12.5 µM; hit rate 0.83% among 330,000; AID 488899, 2010;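 active means mean inhibition across replicates of 60% or more, whatever share of single replicates reaches that level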
HIF-2a block = HIF-2a reporter inhibitors, primary screen, luminescence, 786-0 RCC cells; inhibition, % at 18.8 µM; hit rate 0.72% among 360,000; 786-0 RCC cells HIF-2a reporter, luciferase luminescence, overnight;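 active means inhibition of the luminescence signal of 40% or more relative to plate controls, in a single-dose primary screen at 18.75 µM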
Peg3 prom inh-1 = Peg3 promoter-driven luciferase inhibitors, primary screen, cell-based, HeLa, luciferase luminescence; hit rate 1.7% among 360,000; HeLa PEG-Prom luciferase reporter, overnight; inhibition, % at 20 µM;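 active means inhibition of at least 50% at 20 µM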
Peg3 prom inh-2 = Peg3 promoter reporter inhibitors, retest, confirmation, cell-based, HeLa, luciferase reporter, single concentration | hit rate 84% among 1,300 | inhibition, % at 20 µM | shares compounds with Peg3 prom inh-1 | HeLa PEG-Prom luciferase reporter, luminescence, overnight | AID 602417, 2012;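 active means at 20 µM dose, 40% or more inhibition averaged across four replicates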
An asterisk follows results filed as active. Shown are actives, neighbours in structure and some others; about 2.8% of the full set was active somewhere.

O=C(C[C@@H]1CC[C@@H](NC(=O)Nc2ccccc2F)[C@@H](CO)O1)NCc1ccc(-c2ccccc2)cc1 was read as PAX8 reporter -8.
For COc1ccc(CN(C)C[C@@H]2OCCCC[C@@H](C)Oc3ccc(NS(=O)(=O)c4ccc(OC)cc4)cc3C(=O)N([C@@H](C)CO)C[C@H]2C)cc1 the results were PAX8 reporter 0.
For O=C(c1ccoc1)N1CCN(c2cc(-c3ccccc3)nc3cc(-c4ccccc4)nn23)CC1 the results were Shn3 3UTR inh 75, PAX8 reporter 59, LMP1 NFkB inh 5, HIF-2a block -19, Peg3 prom inh-1 68* and Peg3 prom inh-2 70*.
For Cc1ccc(S(=O)(=O)Nc2ccc3c(c2)C(=O)N([C@H](C)CO)C[C@@H](C)[C@@H](CN(C)S(=O)(=O)c2ccc(F)cc2)OCCCC[C@H](C)O3)cc1 the results were PAX8 reporter 2.
Screening CC1CCCCN1CCNC(=O)c1ccc2c(=O)n(CCc3ccccc3)c(=O)[nH]c2c1 (stereo not given) returned Shn3 3UTR inh -29, PAX8 reporter -4, LMP1 NFkB inh -2, MITF TRPM1 inh -26, HIF-2a block -23 and Peg3 prom inh-1 -24.
COc1cc([C@@H]2c3cc4c(cc3[C@@H](O)[C@H]3COC(=O)[C@H]23)OCO4)cc(OC)c1O[Si](C)(C)C(C)(C)C was read as Shn3 3UTR inh 5, PAX8 reporter 47, LMP1 NFkB inh 6, MITF TRPM1 inh 25, HIF-2a block 3 and Peg3 prom inh-1 39.
For COc1ccc(S(=O)(=O)Nc2cccc3c2O[C@H](CN(C)S(=O)(=O)c2ccc(OC)cc2)[C@H](C)CN([C@@H](C)CO)C3=O)cc1 the results were PAX8 reporter 15.
For CC(=O)NC[C@@H]1[C@H](c2ccc(C3=CCCCC3)cc2)[C@H](CO)N1C(=O)NC(C)C the results were PAX8 reporter 13.
CC(=O)NC(c1ccc(C)cc1)c1cc(Cl)c2cccnc2c1O (stereo not given) was read as Shn3 3UTR inh 87*, PAX8 reporter 36, LMP1 NFkB inh 29, MITF TRPM1 inh 43, HIF-2a block 26, Peg3 prom inh-1 65* and Peg3 prom inh-2 56*.
Screening CN(Cc1ccccc1)C(=O)c1ccc(Nc2nc(C(N)Cc3ccccc3)cs2)nc1 (stereo not given) returned Shn3 3UTR inh 27, PAX8 reporter 25, HIF-2a block -33, Peg3 prom inh-1 93* and Peg3 prom inh-2 90*.
For Cc1ccc(NC(=O)CCC(=O)c2cccs2)nc1 the results were Shn3 3UTR inh -16, PAX8 reporter -31, LMP1 NFkB inh -19, MITF TRPM1 inh -17, HIF-2a block -98 and Peg3 prom inh-1 -110.
C=CCC[C@@H](Cc1ccc(F)cc1)C(=O)OC[C@@H](Cc1c[nH]c2ccccc12)NC(=O)[C@H](CC=C)CC(=O)N[C@H](CO)Cc1ccccc1 was read as Shn3 3UTR inh 63, PAX8 reporter 23, LMP1 NFkB inh 1, MITF TRPM1 inh 49, HIF-2a block -8, Peg3 prom inh-1 52* and Peg3 prom inh-2 38.
For CN(C)CCNc1ccc(CO)c2oc3ccc(O)cc3c(=O)c12 the results were Shn3 3UTR inh -14, LMP1 NFkB inh -6, MITF TRPM1 inh 19, HIF-2a block 41*, Peg3 prom inh-1 97* and Peg3 prom inh-2 90*.
For O=C(CCSc1nc2ccccc2s1)N/N=C/c1c(O)ccc2ccccc12 the results were Shn3 3UTR inh 87*, PAX8 reporter 47, LMP1 NFkB inh -10, MITF TRPM1 inh 41, HIF-2a block 15, Peg3 prom inh-1 54* and Peg3 prom inh-2 59*.
For COCCNC(=O)C(=O)c1c(-c2ccccc2)[nH]c2ccccc12 the results were Shn3 3UTR inh -42, PAX8 reporter -3, LMP1 NFkB inh -14, MITF TRPM1 inh 13, HIF-2a block -8 and Peg3 prom inh-1 -52.
COc1cccc(C(c2nnnn2CCc2ccccc2)N2CCN(c3ccccc3)CC2)c1OC (stereo not given) was read as Shn3 3UTR inh 25, LMP1 NFkB inh 16, MITF TRPM1 inh 1, HIF-2a block 8, Peg3 prom inh-1 51* and Peg3 prom inh-2 34.
